{
  "source": "PubChem BioAssay (NCATS)",
  "note": "Inconclusive results are not listed. Active and inactive are the calls of the source. Calls come from the whole dose curve; as a rule, active = well fitted cell-killing curve with a large enough effect; inconclusive = small, poorly fitted or top-dose-only effect; inactive = flat fitted curve, though single readings scatter. Potency is the fitted concentration of half-maximal effect.",
  "data": [
    {"test": "Cell Viability - LYMP2-002 (AID 977);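 note: compound exposure lasted 24 h at 37 °C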;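 for activity change, negative = cytotoxic: plate controls were DMSO only for no effect and 92 µM tetraoctylammonium bromide for full effect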", "conditions": "LYMP2-002 lymphoblastoid cell viability, qHTS; series mostly up to 92.2 µM; activity change, negative = cytotoxic: at the top concentration", "source_text": "NIH Chemical Genomics Center [NCGC]\nNIH Molecular Libraries Screening Centers Network [MLSCN]\nNational Institutes of Environmental Health Sciences [NIEHS]\nNational Toxicology Program [NTP]\nWe have developed a 1536-well cell-based assay for quantitative high throughput screening (qHTS) against a number of cell lines to determine in vitro cytotoxicity of small molecules. This particular assay uses a human lymphoblastoid cell line (LYMP2-002) purchased from Coriell Institute for Medical Research.\nNCGC Assay Protocol Summary:\nThe CellTiter-Glo luminescent cell viability assay (Promega) is a homogeneous method to measure the number of viable cells in culture. The end point readout of this assay is based on quantitation of intracellular ATP, an indicator of metabolic activity, using the luciferase reaction. Luciferase catalyzes the oxidation of beetle Luciferin to oxyluciferin and light in the presence of ATP. The luminescent signal is proportional to amount of ATP present.\nUsing the CellTiter-Glo luminescent cell viability assay, the amount of cellular ATP was measured in the lymphoblastoid cell line with complete culture medium following compound treatment for 24 hours. The assay was performed in opaque white Kalypsys 1536-well plates. In the screen, tetraoctylammonium bromide was used as positive control. Library compounds were measured for their ability to cause acute toxicity in the cell line, as reflected by a decrease in intracellular ATP levels, in a concentration-dependent manner. […] AC50 values were determined from concentration-response data modeled with the standard Hill equation.\nqHTS protocol for CellTiter Glo lymphoblastoid cellular assay\n[Step] [Parameter] [Value] [Description]\n1. Reagent; 5 uL; 2500 lymphoblastoid cells/well\n2. Time; 5 hr; 37 C incubation\n4. Controls; 23 nL; Tetraoctylammonium bromide 6.4pM to 92 uM\n5. Time; 24 hr; 37 C incubation\n6. Reagent; 5 uL; CellTiter Glo reagent\n7. Time; 30 min; Room Temperature\n8. Detection; Luminescence; Viewlux plate reader\nKeywords: cell viability, cytotoxicity, lymphoblastoid cell line, luminescence, NTPHTS, NTPHTS_NCGC, NIEHS, DSSTox, MLSMR, MLSCN, NIH Roadmap, qHTS, NCGC", "values": [
      {"smiles": "[CH3][Hg][Cl]", "Potency": "7.94 µM (active)"},
      {"smiles": "O=Nc1ccc(Nc2ccccc2)cc1", "Potency": "5.01 µM (active)"},
      {"smiles": "Nc1ccccc1C(=O)OCCc1ccccc1", "activity change, negative = cytotoxic": "-8.18% (inactive)"},
      {"smiles": "O=C(O)C1C(C(=O)O)C2(Cl)C(Cl)=C(Cl)C1(Cl)C2(Cl)Cl", "note": "(stereo not drawn)", "activity change, negative = cytotoxic": "11.8% (inactive)"},
      {"smiles": "N#CC(Cl)Cl", "Potency": "12.6 µM (active)"},
      {"smiles": "CN(C)c1ccc(N=O)cc1", "Potency": "2.51 µM (active)"},
      {"smiles": "C[C@@H]1CC[C@@]2(OC1)O[C@H]1[C@@H](O)[C@H]3[C@@H]4CC[C@H]5C[C@@H](O[C@@H]6O[C@H](CO)[C@H](O[C@@H]7O[C@H](CO)[C@@H](O)[C@H](O[C@@H]8OC[C@@H](O)[C@H](O)[C@H]8O)[C@H]7O[C@@H]7O[C@H](CO)[C@@H](O)[C@H](O[C@@H]8O[C@H](CO)[C@@H](O)[C@H](O)[C@H]8O)[C@H]7O)[C@H](O)[C@H]6O)[C@H](O)C[C@]5(C)[C@H]4CC[C@]3(C)[C@H]1[C@@H]2C", "Potency": "25.1 µM (active)"},
      {"smiles": "C#CCO", "activity change, negative = cytotoxic": "-6.25% (inactive)"},
      {"smiles": "CCCCCCCCn1sccc1=O", "Potency": "6.31 µM (active)"},
      {"smiles": "c1cc(OCC2CO2)cc(OCC2CO2)c1", "note": "(stereo not drawn)", "Potency": "39.8 µM (active)"},
      {"smiles": "N#CSCSC#N", "Potency": "10 µM (active)"},
      {"smiles": "c1ccc2cc3c(cc2c1)-c1cccc2cccc-3c12", "activity change, negative = cytotoxic": "4.91% (inactive)"},
      {"smiles": "CC(C)CC(C)Nc1ccc(Nc2ccccc2)cc1", "note": "(stereo not drawn)", "Potency": "39.8 µM (active)"},
      {"smiles": "Clc1ccc(C(c2ccc(Cl)cc2)C(Cl)Cl)cc1", "activity change, negative = cytotoxic": "-18.7% (inactive)"},
      {"smiles": "Oc1c(Br)c(Br)c(Br)c(Br)c1Br", "activity change, negative = cytotoxic": "-16.5% (inactive)"},
      {"smiles": "OC(c1ccc(Cl)cc1)(c1ccc(Cl)cc1)C(Cl)(Cl)Cl", "activity change, negative = cytotoxic": "10.3% (inactive)"},
      {"smiles": "FC(F)(F)c1ccc(Cl)cc1", "activity change, negative = cytotoxic": "2.32% (inactive)"},
      {"smiles": "ClC1=C(Cl)C(Cl)(Cl)C(Cl)=C1Cl", "Potency": "6.31 µM (active)"},
      {"smiles": "O=[N+]([O-])c1cc(C(F)(F)F)cc([N+](=O)[O-])c1Cl", "Potency": "31.6 µM (active)"},
      {"smiles": "O=C(CCl)c1ccccc1", "Potency": "12.6 µM (active)"},
      {"smiles": "COP(=O)(OC)O/C(=C\\Cl)c1cc(Cl)c(Cl)cc1Cl", "activity change, negative = cytotoxic": "-6.59% (inactive)"},
      {"smiles": "CC/C(=C(\\c1ccccc1)c1ccc(OCCN(C)C)cc1)c1ccc(O)cc1", "Potency": "50.1 µM (active)"},
      {"smiles": "O=[N+]([O-])C(Br)Br", "Potency": "10 µM (active)"}
    ]}
  ]
}
